Targets with a hit are over-represented here; the source holds about 7,900 in all. About 0.6% of all pairs of compound and target were hits.
Key:
Assay in all cases: log2 fold change, soluble protein after heating vs DMSO (PISA); higher = thermal stabilisation; K562 cells, 10 uM, 30 min; active = over 0.2 and 3.5 SD of the protein, either way, in both replicates (recomputed)
[1] = compound: CS(=O)(=O)c1ccc(-c2cnc(N)c(C(=O)Nc3ccccc3)n2)cc1
Method in brief: (§1)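 Thermal stability values are relative to control samples and come from duplicates. They are expressed as log2 fold changes. For measurement, K562 cells (2×10^6 cells/mL) received 10 μM compound for 30 min, and aliquots were heated for 3 min over 48°C-58°C, pooled, and extracted at 4°C in PBS with 0.5% NP-40. Soluble protein, the supernatant after 21,000xg for 90 min, was quantified by TMTpro 16plex LC-MS/MS with equalised channel sums.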

[2] = compound: C[C@@H](Oc1cc(-c2cnn(C3CCNCC3)c2)cnc1N)c1c(Cl)ccc(F)c1Cl [crizotinib]
Method in brief: as §1

[3] = compound: C[C@@H]1COCCN1C2=NC(=NC(=C2)C3(CC3)S(=O)(=O)C)C4=C5C=CNC5=CC=C4
Method in brief: as §1

[4] = compound: C[C@H](C1=CC=C(C=C1)C(=O)NC2=C3C=CNC3=NC=C2)N
Method in brief: as §1

[5] = compound: C[C@H](Nc1ncnc2nc[nH]c12)c1cc2cccc(Cl)c2c(=O)n1-c1ccccc1 [duvelisib]
Method in brief: as §1

[6] = compound: Cc1cc(Nc2cc(CN3CCOCC3)c3nc(C)c(Cc4ccc(Cl)cc4F)n3n2)n[nH]1 [gandotinib]
Method in brief: as §1

[7] = compound: Cc1cc(Nc2cc(N3CCN(C)CC3)nc(Sc3ccc(NC(=O)C4CC4)cc3)n2)n[nH]1 [tozasertib]
Method in brief: as §1

[8] = compound: Cc1cc(SCc2sc(-c3ccc(C(F)(F)F)cc3)nc2C)ccc1OCC(=O)O
Method in brief: as §1

[9] = compound: Cc1ccc(-n2nc(C(C)(C)C)cc2NC(=O)Nc2ccc(OCCN3CCOCC3)c3ccccc23)cc1 [doramapimod]
Method in brief: as §1

[10] = compound: Cc1ccc(C(=O)N(CCCN)[C@@H](c2nc3cc(Cl)ccc3c(=O)n2Cc2ccccc2)C(C)C)cc1 [ispinesib]
Method in brief: as §1

[11] = compound: Cc1ccc(NC(=O)c2ccc(CN3CC[C@H](N(C)C)C3)c(C(F)(F)F)c2)cc1Nc1nccc(-c2cncnc2)n1 [bafetinib]
Method in brief: as §1

[12] = compound: Cc1cccc(CC(=O)N2CCc3c2ccc(-c2cn(C)c4ncnc(N)c24)c3F)n1
Method in brief: as §1

[13] = compound: Cc1cn(-c2cc(NC(=O)c3ccc(C)c(Nc4nccc(-c5cccnc5)n4)c3)cc(C(F)(F)F)c2)cn1 [nilotinib]
Method in brief: as §1

[14] = compound: Cc1nc(Nc2n[nH]c3c2CN(C(=O)N[C@H](CN(C)C)c2ccccc2)C3(C)C)c2sccc2n1
Method in brief: as §1

[15] = compound: Cc1nc(Nc2ncc(C(=O)Nc3c(C)cccc3Cl)s2)cc(N2CCN(CCO)CC2)n1 [dasatinib]
Method in brief: as §1

[16] = compound: Cc1ncc(-c2ccnc(Nc3ccc(S(C)(=O)=O)cc3)n2)n1C(C)C
Method in brief: as §1

[17] = compound: Cn1cc(-c2ccc3c(c2)CCN3C(=O)Cc2cccc(C(F)(F)F)c2)c2c(N)ncnc21
Method in brief: as §1

[18] = compound: Cn1cc(-c2ccc3nnc(C(F)(F)c4ccc5ncccc5c4)n3n2)cn1
Method in brief: as §1

[19] = compound: Cn1cncc1[C@@](N)(c1ccc(Cl)cc1)c1ccc2c(c1)c(-c1cccc(Cl)c1)cc(=O)n2C [tipifarnib]
Method in brief: as §1

[20] = compound: FC(F)(F)c1ccc(/C=C/c2nc(COc3ccc(CCCCn4ccnn4)cc3)co2)cc1 [mubritinib]
Method in brief: as §1

Measured: log2 fold change

CDC42BPB (UniProt Q9Y5S2)
inactive: [1] 0.068 | [2] 0.056 | [3] -0.031 | [4] -0.149 | [5] 0.012 | [6] 0.029 | [7] 0.112 | [8] 0.005 | [9] 0.01 | [10] -0.148 | [11] 0.22 | [12] -0.034 | [13] 0.062 | [14] -0.118 | [15] -0.029 | [16] 0.106 | [17] -0.054 | [18] -0.017 | [19] 0.094 | [20] 0.177

CHD3 isoform 3 (UniProt Q12873)
inactive: [1] -0.036 | [2] -0.128 | [3] 0.068 | [4] 0.079 | [5] 0.01 | [6] 0.237 | [7] 0.23 | [8] 0.14 | [9] 0.026 | [10] -0.193 | [11] 0.01 | [12] 0.004 | [13] -0.093 | [14] -0.274 | [15] -0.086 | [16] -0.172 | [17] -0.06 | [18] 0.063 | [19] -0.089 | [20] -0.058

CHMP4B (UniProt Q9H444)
Sequence of UniProt Q9H444 (Q9H444 whole entry, looked up): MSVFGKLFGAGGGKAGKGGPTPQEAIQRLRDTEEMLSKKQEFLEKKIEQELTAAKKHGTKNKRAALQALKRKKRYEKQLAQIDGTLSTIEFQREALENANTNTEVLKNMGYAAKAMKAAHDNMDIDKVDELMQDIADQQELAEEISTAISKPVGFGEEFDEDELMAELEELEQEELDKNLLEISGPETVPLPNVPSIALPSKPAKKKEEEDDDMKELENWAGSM
inactive: [1] -0.067 | [2] -0.036 | [3] -0.011 | [4] -0.022 | [5] -0.004 | [6] -0.075 | [7] -0.037 | [8] -0.014 | [9] 0.005 | [10] -0.008 | [11] -0.078 | [12] 0.061 | [13] -0.027 | [14] 0.007 | [15] 0.017 | [16] -0.023 | [17] 0.012 | [18] -0.013 | [19] 0.053 | [20] 0.051

CDK8 (UniProt P49336)
Sequence of UniProt P49336 (P49336 whole entry, looked up): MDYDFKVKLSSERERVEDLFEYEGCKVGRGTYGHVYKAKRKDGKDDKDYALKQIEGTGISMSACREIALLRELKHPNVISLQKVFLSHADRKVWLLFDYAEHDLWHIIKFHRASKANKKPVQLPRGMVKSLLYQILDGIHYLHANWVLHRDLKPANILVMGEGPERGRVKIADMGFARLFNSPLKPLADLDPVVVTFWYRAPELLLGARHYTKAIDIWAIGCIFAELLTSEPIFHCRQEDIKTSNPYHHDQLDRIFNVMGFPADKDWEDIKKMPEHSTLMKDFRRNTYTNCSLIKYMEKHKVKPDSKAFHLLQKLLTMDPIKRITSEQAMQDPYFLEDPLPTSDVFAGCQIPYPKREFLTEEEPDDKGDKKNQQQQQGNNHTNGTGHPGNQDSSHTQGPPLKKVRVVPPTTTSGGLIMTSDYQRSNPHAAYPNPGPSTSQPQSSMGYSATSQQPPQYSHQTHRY
active: [9] 0.425
inactive: [1] -0.049 | [2] -0.029 | [3] 0.033 | [4] 0.248 | [5] -0.071 | [6] -0.13 | [7] -0.199 | [8] 0.155 | [10] 0.031 | [11] 0.109 | [12] 0.014 | [15] 0.067 | [17] 0.057 | [18] 0.018 | [19] 0 | [20] 0.01

CLPP (UniProt Q16740)
Sequence of UniProt Q16740 (Q16740 whole entry, looked up): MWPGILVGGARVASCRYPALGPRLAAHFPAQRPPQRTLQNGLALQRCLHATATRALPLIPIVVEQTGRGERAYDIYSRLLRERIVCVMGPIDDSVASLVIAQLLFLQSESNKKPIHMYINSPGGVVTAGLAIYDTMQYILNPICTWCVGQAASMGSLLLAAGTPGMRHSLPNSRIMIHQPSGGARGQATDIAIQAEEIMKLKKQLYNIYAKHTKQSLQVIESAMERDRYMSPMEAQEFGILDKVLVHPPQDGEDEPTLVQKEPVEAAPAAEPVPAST
active: [2] 0.348
inactive: [1] 0.05 | [3] 0.058 | [4] -0.025 | [5] 0.006 | [6] 0.008 | [7] -0.02 | [8] 0.017 | [9] 0.003 | [10] 0.105 | [11] 0.025 | [12] -0.045 | [13] 0.022 | [14] 0.005 | [15] 0.063 | [16] -0.016 | [17] 0.115 | [18] 0.02 | [19] 0.003 | [20] 0.004

CDK5RAP3 isoform 4 (UniProt Q96JB5)
Sequence of UniProt Q96JB5 (Q96JB5 whole entry, looked up): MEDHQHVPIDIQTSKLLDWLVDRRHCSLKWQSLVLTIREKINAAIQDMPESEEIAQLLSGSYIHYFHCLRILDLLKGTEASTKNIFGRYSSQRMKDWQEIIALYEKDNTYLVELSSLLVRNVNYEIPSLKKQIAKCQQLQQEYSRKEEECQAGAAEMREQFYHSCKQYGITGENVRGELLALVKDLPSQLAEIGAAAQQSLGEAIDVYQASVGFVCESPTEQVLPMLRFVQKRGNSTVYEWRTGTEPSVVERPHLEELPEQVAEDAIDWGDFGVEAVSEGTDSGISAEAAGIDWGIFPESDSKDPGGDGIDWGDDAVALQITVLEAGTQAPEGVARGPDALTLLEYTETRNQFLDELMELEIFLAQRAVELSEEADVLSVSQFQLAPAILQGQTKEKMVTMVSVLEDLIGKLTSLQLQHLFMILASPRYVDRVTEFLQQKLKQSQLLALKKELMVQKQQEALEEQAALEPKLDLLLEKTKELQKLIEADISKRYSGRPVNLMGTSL
inactive: [1] -0.017 | [2] -0.054 | [3] 0.044 | [4] -0.038 | [5] 0.005 | [6] -0.051 | [7] 0.015 | [8] 0.016 | [9] -0.033 | [10] -0.036 | [11] 0.039 | [12] 0.122 | [13] -0.094 | [14] 0.012 | [15] -0.082 | [16] 0.054 | [17] 0.008 | [18] 0.024 | [19] -0.052 | [20] 0.083

COMT (UniProt P21964)
Sequence of UniProt P21964 (P21964 whole entry, looked up): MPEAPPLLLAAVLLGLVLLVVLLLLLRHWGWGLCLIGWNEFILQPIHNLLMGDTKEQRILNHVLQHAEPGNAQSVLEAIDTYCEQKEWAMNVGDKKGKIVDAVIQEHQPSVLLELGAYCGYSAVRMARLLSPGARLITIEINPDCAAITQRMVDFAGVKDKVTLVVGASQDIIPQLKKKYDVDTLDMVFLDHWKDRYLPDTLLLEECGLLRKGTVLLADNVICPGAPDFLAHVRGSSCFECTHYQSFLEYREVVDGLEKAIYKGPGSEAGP
inactive: [1] 0.04 | [3] 0.053 | [4] -0.081 | [5] 0.109 | [6] 0.031 | [7] -0.028 | [8] 0.02 | [9] 0 | [11] 0.011 | [12] -0.019 | [13] 0.01 | [14] 0.119 | [15] 0.03 | [16] 0.009 | [17] 0.073 | [18] 0.031 | [19] 0.002 | [20] 0.06
active: [2] 0.352 | [10] 0.235

CHAMP1 (UniProt Q96JM3)
Sequence of UniProt Q96JM3 (Q96JM3 whole entry, looked up): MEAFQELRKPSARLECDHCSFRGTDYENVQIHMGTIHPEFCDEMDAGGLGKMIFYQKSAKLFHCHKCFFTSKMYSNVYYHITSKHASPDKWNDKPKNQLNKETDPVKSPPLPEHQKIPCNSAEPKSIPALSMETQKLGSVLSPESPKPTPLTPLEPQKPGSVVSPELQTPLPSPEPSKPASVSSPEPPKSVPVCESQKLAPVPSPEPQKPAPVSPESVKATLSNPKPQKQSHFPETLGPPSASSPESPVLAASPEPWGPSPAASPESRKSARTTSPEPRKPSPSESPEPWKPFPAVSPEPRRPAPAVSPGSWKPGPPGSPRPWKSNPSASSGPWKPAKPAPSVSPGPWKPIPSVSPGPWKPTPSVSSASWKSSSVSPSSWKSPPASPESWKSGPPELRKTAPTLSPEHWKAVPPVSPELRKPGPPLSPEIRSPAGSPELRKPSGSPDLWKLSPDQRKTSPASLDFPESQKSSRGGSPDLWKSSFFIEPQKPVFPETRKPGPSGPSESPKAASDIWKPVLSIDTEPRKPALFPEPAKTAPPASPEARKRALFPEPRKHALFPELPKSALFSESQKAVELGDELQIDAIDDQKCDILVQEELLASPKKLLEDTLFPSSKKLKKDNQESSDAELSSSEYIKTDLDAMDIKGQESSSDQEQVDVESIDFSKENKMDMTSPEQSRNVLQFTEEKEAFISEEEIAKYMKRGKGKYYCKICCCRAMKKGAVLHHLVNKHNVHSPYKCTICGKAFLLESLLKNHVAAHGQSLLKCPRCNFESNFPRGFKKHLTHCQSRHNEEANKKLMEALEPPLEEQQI
inactive: [1] 0.02 | [2] -0.154 | [3] 0.074 | [4] -0.071 | [5] -0.076 | [6] -0.046 | [7] 0.045 | [8] -0.049 | [9] -0.003 | [10] -0.185 | [11] -0.134 | [12] 0.049 | [13] 0 | [14] -0.132 | [15] -0.092 | [16] -0.123 | [17] 0.026 | [18] 0.067 | [19] 0.014 | [20] 0.056

CLCN7 (UniProt P51798)
Sequence of UniProt P51798 (P51798 whole entry, looked up): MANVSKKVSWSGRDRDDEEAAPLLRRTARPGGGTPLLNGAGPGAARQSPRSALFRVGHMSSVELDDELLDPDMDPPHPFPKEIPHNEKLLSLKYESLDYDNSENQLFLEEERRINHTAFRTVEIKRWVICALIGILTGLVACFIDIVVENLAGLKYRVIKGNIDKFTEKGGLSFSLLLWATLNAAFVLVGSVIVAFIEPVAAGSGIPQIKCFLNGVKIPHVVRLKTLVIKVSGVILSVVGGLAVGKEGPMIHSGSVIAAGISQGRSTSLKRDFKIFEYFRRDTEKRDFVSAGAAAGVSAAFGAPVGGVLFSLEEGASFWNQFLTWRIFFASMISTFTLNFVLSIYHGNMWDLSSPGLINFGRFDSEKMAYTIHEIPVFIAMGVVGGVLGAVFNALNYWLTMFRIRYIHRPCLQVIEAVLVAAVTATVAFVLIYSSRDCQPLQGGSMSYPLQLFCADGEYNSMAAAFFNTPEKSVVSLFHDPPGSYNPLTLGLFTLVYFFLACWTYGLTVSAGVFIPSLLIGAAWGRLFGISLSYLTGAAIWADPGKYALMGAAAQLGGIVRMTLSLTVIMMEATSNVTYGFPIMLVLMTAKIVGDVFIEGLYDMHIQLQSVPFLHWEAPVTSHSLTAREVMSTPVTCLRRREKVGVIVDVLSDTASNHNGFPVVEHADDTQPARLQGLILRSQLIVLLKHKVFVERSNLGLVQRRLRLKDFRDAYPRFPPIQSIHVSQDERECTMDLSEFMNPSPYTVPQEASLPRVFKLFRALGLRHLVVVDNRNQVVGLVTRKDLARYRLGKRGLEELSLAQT
inactive: [1] -0.037 | [3] 0.018 | [4] -0.091 | [5] -0.089 | [6] -0.193 | [7] -0.031 | [8] 0.028 | [9] -0.008 | [11] -0.24 | [12] 0.083 | [13] -0.035 | [14] -0.012 | [15] -0.091 | [16] -0.111 | [17] 0.011 | [18] 0.049 | [19] 0.038 | [20] -0.02
active: [2] -0.814 | [10] -0.952

CCNH (UniProt P51946)
Sequence of UniProt P51946 (P51946 whole entry, looked up): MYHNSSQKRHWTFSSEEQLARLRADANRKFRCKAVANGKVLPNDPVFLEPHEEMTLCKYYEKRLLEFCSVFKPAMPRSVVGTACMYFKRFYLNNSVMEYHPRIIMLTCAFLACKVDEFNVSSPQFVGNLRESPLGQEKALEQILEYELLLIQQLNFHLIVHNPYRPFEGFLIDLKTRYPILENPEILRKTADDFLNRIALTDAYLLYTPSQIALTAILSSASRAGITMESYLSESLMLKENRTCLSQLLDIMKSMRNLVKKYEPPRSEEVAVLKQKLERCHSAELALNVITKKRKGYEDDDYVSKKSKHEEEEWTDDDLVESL
inactive: [1] -0.033 | [2] 0.033 | [3] 0.048 | [4] -0.031 | [5] 0.037 | [6] 0.013 | [7] 0.046 | [8] -0.01 | [9] -0.086 | [10] 0.098 | [11] -0.064 | [12] -0.01 | [13] -0.008 | [14] 0.113 | [15] 0.023 | [16] -0.056 | [17] -0.005 | [18] 0.005 | [19] 0.051 | [20] 0.08

CASP9 (UniProt P55211)
inactive: [1] 0.088 | [2] 0.002 | [3] 0.014 | [4] 0.014 | [5] 0.104 | [6] -0.152 | [7] 0.138 | [8] 0.064 | [9] 0.05 | [10] 0.037 | [12] 0.037 | [13] -0.013 | [14] -0.136 | [15] -0.075 | [16] 0 | [17] -0.276 | [18] -0.004 | [19] 0.003

CASP2 (UniProt P42575)
Sequence of UniProt P42575 (P42575 whole entry, looked up): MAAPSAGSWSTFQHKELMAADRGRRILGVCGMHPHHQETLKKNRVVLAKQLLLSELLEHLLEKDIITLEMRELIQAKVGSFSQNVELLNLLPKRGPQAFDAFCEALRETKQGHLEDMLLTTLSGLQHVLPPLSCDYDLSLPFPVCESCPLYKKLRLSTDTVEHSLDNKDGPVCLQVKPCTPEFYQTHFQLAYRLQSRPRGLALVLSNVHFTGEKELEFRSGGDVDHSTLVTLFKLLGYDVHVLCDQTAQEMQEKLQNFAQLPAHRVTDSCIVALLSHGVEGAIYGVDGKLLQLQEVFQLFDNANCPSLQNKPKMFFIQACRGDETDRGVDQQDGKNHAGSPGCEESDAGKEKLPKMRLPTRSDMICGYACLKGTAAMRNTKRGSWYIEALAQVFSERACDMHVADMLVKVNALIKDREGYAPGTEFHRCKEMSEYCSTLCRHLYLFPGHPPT
inactive: [1] 0.004 | [2] -0.062 | [3] 0.023 | [4] -0.002 | [5] 0.061 | [6] -0.071 | [7] 0.083 | [8] 0.05 | [9] 0.077 | [10] 0.039 | [11] 0.041 | [12] -0.035 | [13] -0.037 | [14] 0.076 | [15] -0.165 | [16] 0.114 | [17] 0.105 | [18] -0.056 | [19] -0.118 | [20] 0.006

CCDC9 (UniProt Q9Y3X0)
inactive: [1] -0.046 | [2] 0.016 | [3] -0.063 | [4] 0.105 | [5] -0.04 | [6] 0.194 | [7] -0.083 | [8] -0.012 | [9] -0.008 | [10] -0.215 | [11] -0.011 | [12] -0.032 | [13] 0.002 | [14] 0.117 | [15] 0.072 | [16] 0.028 | [17] -0.046 | [18] -0.05 | [19] -0.004 | [20] -0.038

CSTF2 (UniProt P33240)
inactive: [1] 0.016 | [2] 0.075 | [3] 0.14 | [4] -0.042 | [5] 0.029 | [6] 0.048 | [7] 0.033 | [8] -0.011 | [9] 0.028 | [10] 0.068 | [11] -0.05 | [12] -0.061 | [13] -0.029 | [14] 0.074 | [15] 0.007 | [16] 0.047 | [17] -0.011 | [18] -0.014 | [19] 0.028 | [20] -0.046

CRK (UniProt P46108)
Sequence of UniProt P46108 (P46108 whole entry, looked up): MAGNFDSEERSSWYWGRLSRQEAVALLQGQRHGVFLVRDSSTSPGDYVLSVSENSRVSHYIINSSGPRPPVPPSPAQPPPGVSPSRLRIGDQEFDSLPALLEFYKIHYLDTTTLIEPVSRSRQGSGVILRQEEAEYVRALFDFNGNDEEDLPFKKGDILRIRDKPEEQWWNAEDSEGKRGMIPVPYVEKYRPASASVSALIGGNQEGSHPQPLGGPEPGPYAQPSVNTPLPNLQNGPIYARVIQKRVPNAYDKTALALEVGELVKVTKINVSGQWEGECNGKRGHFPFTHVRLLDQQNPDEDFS
active: [2] -1.02 | [11] -0.586 | [13] -0.826 | [15] -0.883
inactive: [1] 0.043 | [3] 0.008 | [4] -0.064 | [5] -0.025 | [6] -0.096 | [7] -0.254 | [8] 0.058 | [9] 0.01 | [10] -0.004 | [12] -0.02 | [14] -0.136 | [16] 0.036 | [17] -0.007 | [18] 0.03 | [19] 0.026 | [20] 0.075

CDK9 isoform 2 (UniProt P50750)
Sequence of UniProt P50750 (P50750 whole entry, looked up): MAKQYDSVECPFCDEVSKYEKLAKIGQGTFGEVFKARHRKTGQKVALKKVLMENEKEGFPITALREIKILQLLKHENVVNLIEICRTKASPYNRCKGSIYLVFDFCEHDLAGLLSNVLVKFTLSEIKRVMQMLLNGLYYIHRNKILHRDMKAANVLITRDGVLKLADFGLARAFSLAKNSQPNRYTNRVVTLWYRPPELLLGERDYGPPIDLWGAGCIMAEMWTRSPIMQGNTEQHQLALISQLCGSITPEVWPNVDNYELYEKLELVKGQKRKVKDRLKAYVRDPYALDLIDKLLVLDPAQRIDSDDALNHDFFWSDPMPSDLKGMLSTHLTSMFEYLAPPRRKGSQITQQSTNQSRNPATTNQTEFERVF
inactive: [1] -0.017 | [2] -0.103 | [3] -0.075 | [4] 0.189 | [5] -0.076 | [6] -0.054 | [7] -0.031 | [8] 0.03 | [9] 0.066 | [10] -0.013 | [11] 0.039 | [12] 0.108 | [13] -0.045 | [14] -0.059 | [15] -0.011 | [16] 0.22 | [17] -0.091 | [18] -0.013 | [19] 0.068 | [20] -0.067

— the supplement of paper PMC10849652
